{
  "source": "the supplement of paper PMC11732987",
  "about": "“Enantioselective OTUD7B fragment discovery through chemoproteomics screening and high-throughput optimisation” (Communications Chemistry, 2025)",
  "assay_in_all_cases": "log2 ratio of Biotin-Ahx-Ub-VS probe labelling (fragment/DMSO); higher = less target engagement (more negative = stronger competition), active = hit call of the paper (q ≤ 0.05, log2 ratio ≤ -1)",
  "conditions_in_all_cases": "compound concentration: 200 uM; treatment time: 3 h",
  "key": {"ALG13": {"biological_target": "T1, ALG13 (UniProt Q9NP73)", "T1 sequence (whole entry)": "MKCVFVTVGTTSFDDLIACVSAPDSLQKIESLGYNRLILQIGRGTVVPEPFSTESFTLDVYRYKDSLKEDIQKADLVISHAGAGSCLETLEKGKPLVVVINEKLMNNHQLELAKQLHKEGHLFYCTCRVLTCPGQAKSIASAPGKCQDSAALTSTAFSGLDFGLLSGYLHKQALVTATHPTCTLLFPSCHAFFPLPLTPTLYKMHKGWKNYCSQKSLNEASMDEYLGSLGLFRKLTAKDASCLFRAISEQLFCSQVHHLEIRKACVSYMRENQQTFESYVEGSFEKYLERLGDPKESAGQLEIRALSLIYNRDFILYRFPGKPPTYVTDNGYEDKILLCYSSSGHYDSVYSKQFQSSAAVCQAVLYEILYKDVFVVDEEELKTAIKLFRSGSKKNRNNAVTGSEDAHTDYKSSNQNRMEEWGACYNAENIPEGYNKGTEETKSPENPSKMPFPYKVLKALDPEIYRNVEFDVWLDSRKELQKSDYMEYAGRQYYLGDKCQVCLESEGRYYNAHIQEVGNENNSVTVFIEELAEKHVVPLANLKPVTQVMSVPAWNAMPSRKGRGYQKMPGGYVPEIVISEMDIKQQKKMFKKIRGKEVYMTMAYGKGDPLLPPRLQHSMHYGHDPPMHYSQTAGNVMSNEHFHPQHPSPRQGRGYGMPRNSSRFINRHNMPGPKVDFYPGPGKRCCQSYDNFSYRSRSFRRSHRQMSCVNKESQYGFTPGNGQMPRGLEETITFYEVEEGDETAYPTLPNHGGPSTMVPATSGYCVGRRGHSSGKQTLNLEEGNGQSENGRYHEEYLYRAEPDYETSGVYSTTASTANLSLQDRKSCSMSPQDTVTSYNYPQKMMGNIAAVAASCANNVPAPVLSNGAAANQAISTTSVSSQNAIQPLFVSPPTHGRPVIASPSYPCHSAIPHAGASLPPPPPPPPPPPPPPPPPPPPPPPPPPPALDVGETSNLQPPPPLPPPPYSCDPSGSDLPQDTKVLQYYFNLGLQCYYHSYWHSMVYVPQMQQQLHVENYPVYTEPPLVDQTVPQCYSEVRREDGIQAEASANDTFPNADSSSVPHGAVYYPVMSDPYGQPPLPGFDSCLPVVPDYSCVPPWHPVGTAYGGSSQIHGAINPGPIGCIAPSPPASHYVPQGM", "procedure,_shortened": "(§1)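 Labelling with Biotin-Ahx-Ub-VS (0.5 µM final, 1 h) followed a 3 h triplicate treatment of HEK293T lysate (495 µg per sample, Tris/CHAPS/IGEPAL buffer with protease inhibitors) with fragment at 200 µM or vehicle. Labelled DUBs were NeutrAvidin-enriched, digested with LysC and trypsin, and run by diaPASEF LC-MS/MS. The values, average log2 fragment/vehicle ratios by unpaired t-test, come from global-median-normalised Spectronaut label-free quantities. Proteins with ≥2 unique peptides were used.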"}, "ATXN3": {"biological_target": "ATXN3 (UniProt P54252)", "sequence (P54252 whole entry)": "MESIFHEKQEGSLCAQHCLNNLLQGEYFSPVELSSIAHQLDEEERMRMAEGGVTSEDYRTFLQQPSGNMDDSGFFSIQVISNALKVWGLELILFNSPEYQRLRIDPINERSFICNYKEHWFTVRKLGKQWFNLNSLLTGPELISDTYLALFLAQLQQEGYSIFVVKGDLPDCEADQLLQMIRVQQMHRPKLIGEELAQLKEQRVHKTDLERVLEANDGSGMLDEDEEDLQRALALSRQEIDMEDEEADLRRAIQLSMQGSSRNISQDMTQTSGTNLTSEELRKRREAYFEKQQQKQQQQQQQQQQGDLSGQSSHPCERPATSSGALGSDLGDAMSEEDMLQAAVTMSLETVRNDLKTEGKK", "procedure,_shortened": "as §1"}, "BAP1": {"biological_target": "T2, BAP1 (UniProt Q92560)", "T2 sequence (whole entry)": "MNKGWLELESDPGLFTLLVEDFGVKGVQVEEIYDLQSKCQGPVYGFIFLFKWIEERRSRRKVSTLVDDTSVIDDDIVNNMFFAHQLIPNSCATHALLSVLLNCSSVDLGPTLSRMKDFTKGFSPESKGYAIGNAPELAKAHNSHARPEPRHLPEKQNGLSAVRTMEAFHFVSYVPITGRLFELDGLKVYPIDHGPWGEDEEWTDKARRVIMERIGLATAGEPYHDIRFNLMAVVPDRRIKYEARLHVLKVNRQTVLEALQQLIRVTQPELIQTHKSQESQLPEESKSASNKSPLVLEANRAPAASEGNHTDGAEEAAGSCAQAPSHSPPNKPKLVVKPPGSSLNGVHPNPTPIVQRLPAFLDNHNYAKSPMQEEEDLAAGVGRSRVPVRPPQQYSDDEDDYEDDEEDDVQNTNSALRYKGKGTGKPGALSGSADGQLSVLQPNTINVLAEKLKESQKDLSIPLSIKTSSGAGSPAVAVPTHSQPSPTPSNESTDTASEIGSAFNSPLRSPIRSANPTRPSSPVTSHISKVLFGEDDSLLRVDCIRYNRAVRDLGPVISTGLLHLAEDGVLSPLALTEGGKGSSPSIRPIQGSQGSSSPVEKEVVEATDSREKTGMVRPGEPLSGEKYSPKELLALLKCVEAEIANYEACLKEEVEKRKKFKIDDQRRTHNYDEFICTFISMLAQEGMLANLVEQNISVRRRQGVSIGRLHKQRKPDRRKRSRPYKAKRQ", "procedure,_shortened": "as §1"}, "EIF3F": {"biological_target": "EIF3F (UniProt O00303)", "sequence (O00303 whole entry)": "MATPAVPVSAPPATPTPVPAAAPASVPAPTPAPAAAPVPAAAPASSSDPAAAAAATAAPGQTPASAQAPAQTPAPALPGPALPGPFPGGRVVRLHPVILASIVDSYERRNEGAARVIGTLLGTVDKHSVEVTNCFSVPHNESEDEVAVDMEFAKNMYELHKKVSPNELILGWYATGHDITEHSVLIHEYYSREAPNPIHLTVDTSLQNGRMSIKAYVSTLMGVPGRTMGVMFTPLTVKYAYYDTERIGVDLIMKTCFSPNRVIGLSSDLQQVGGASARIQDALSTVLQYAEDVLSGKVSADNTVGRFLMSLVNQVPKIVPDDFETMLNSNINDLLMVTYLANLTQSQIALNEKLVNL", "procedure,_shortened": "as §1"}, "EIF3H": {"biological_target": "EIF3H (UniProt O15372)", "sequence (O15372 whole entry)": "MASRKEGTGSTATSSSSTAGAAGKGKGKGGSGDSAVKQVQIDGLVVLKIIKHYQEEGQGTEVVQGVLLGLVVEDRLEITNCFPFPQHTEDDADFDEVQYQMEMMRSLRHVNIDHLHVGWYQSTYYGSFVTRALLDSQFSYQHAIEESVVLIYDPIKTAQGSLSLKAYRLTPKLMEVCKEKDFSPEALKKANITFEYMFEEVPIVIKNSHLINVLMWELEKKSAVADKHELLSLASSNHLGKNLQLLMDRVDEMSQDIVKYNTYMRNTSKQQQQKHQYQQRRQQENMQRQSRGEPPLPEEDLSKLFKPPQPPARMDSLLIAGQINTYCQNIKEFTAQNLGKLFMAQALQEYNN", "procedure,_shortened": "as §1"}, "FAM105A": {"biological_target": "T3, FAM105A (UniProt Q9NUU6)", "T3 sequence (whole entry)": "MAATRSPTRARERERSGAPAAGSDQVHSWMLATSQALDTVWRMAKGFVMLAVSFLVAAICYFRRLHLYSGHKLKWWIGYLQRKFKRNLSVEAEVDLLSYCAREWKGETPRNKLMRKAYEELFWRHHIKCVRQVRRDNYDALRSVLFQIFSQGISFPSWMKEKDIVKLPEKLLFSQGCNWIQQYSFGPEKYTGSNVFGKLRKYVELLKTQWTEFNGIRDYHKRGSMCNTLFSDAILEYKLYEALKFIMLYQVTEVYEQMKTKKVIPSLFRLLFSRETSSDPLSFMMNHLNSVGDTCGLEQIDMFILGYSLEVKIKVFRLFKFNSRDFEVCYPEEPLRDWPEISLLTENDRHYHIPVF", "procedure,_shortened": "as §1"}, "OTUB1": {"biological_target": "OTUB1 (UniProt Q96FW1)", "sequence (Q96FW1 whole entry)": "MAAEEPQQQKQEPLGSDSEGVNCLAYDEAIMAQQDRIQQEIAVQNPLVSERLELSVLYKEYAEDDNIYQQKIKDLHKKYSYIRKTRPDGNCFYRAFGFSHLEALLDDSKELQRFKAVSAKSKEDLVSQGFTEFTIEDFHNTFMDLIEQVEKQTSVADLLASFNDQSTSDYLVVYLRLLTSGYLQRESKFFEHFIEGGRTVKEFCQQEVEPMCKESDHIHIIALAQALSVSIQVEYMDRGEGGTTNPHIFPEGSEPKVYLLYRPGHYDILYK", "procedure,_shortened": "as §1"}, "OTUD4": {"biological_target": "T4, OTUD4 (UniProt Q01804)", "T4 sequence (whole entry)": "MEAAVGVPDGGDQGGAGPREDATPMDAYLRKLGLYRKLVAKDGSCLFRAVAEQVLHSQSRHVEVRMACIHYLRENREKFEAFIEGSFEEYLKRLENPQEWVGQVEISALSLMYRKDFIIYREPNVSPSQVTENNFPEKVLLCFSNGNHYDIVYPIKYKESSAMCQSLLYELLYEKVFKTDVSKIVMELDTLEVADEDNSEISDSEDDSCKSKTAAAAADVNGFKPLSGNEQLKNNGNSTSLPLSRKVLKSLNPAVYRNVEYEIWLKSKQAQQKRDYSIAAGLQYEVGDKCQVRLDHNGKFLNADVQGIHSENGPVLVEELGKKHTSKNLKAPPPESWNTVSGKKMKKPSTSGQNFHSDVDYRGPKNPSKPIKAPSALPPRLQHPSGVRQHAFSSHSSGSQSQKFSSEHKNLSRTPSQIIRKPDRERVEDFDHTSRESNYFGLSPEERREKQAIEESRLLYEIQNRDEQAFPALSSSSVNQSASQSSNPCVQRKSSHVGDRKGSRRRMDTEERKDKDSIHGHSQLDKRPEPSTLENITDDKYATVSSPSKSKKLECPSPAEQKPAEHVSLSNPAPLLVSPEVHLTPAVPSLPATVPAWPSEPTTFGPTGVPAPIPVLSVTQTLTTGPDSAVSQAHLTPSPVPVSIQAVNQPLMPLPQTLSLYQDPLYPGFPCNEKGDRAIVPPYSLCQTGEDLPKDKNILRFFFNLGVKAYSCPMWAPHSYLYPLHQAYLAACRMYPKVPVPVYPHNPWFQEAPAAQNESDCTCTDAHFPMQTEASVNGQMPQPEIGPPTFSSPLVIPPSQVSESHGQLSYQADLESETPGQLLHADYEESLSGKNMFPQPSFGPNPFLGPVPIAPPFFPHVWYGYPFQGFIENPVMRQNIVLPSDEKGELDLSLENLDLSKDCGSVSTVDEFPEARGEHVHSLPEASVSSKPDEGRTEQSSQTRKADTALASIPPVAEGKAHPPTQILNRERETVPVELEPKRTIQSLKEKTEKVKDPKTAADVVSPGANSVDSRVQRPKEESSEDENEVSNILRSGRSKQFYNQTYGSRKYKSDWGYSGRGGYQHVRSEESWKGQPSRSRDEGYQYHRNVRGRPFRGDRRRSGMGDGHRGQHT", "procedure,_shortened": "as §1"}, "OTUD5": {"biological_target": "T5, OTUD5 (UniProt Q96G74)", "T5 sequence (whole entry)": "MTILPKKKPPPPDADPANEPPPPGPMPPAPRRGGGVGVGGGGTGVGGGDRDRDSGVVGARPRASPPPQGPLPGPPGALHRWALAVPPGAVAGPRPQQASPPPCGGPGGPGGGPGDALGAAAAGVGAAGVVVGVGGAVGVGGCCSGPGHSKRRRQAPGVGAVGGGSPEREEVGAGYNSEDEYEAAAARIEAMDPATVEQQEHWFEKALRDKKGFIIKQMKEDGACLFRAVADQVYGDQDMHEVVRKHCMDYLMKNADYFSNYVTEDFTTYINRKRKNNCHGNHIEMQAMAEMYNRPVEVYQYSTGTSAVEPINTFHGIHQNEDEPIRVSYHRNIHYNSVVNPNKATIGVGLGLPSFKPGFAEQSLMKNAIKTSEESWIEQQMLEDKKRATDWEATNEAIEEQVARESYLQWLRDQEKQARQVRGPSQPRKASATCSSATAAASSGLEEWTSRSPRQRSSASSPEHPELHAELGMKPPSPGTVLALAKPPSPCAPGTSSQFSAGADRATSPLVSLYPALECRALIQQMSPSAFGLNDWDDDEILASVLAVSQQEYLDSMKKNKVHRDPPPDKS", "procedure,_shortened": "as §1"}},
  "note": "Values without a mark were called inactive.",
  "data": [
    {"compound": "N#Cc1ccc(Cl)cc1NC(=O)CCl", "values": [
      {"measurement": "log2 ratio of Biotin-Ahx-Ub-VS probe labelling", "setting": "ALG13", "value": -0.187},
      {"measurement": "log2 ratio of Biotin-Ahx-Ub-VS probe labelling", "setting": "ATXN3", "value": -0.113},
      {"measurement": "log2 ratio of Biotin-Ahx-Ub-VS probe labelling", "setting": "BAP1", "value": "-4.1 (active)"},
      {"measurement": "log2 ratio of Biotin-Ahx-Ub-VS probe labelling", "setting": "EIF3F", "value": -0.13},
      {"measurement": "log2 ratio of Biotin-Ahx-Ub-VS probe labelling", "setting": "EIF3H", "value": 0.269},
      {"measurement": "log2 ratio of Biotin-Ahx-Ub-VS probe labelling", "setting": "FAM105A", "value": -0.217},
      {"measurement": "log2 ratio of Biotin-Ahx-Ub-VS probe labelling", "setting": "OTUB1", "value": -0.265},
      {"measurement": "log2 ratio of Biotin-Ahx-Ub-VS probe labelling", "setting": "OTUD4", "value": "-1.18 (active)"},
      {"measurement": "log2 ratio of Biotin-Ahx-Ub-VS probe labelling", "setting": "OTUD5", "value": -0.589}
    ]}
  ]
}
